# From PubChem BioAssay
# L3MBTL1 inh-1: inhibitors of human L3MBTL1; Q9Y468; AlphaScreen L3MBTL1–H3K9me1 peptide binding; Potency, µM (highest dose often 57.1 µM), for the others: top-dose activity, negative = inhibition, actives largely listed as inhibitors; hit rate 0.66% among 230,000; AID 485360; note: % is set by controls: 0 for no effect and ±100 for the full control effect; nearly all actives have a fitted effect of over 60% in size
#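 AlphaScreen proximity signal between nickel-chelate acceptor and streptavidin donor beads (final 10 ug/mL) reports binding of 50 nM L3MBTL1 to 75 nM biotin-H3 K9me1 peptide; complex incubated with compounds 30 min at room temperature; cefsulodin titration as control.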
# HTT cytoprotect: Huntington cell model cytoprotection by ATP luminescence | hit rate 0.14% among 230,000 | PC12 HTT-Q103 induced, cytoprotection, ATP luminescence, 40 h | Potency, µM (titrated, usually from 56.4 µM), for inactives: cytoprotection (ATP increase), usual class: activators | AID 1471; note: % of control where 0% means no effect; nearly all actives have a fitted effect of over 45% in size
#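 Huntington model: PC12 line, ecdysone-inducible HTTQ103 exon1–GFP, tebufenozide 100 nM. Test articles in a dose series. Endpoint luminescence from cellular ATP.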
# JMJD2E inh: inhibitors of human JMJD2E histone demethylase | hit rate 1.6% among 230,000 | Potency, µM (series often up to 57.1 µM), inactives show top-dose activity change, negative = inhibition, most hits filed as inhibitors | B2RXH2 | JMJD2E catalytic domain, FDH-coupled NADH fluorescence (FDH is formaldehyde dehydrogenase) | AID 2147; active = well fitted inhibition curve with a large enough effect, not every such curve was filed as active; inconclusive = small, poorly fitted or top-dose-only effect, or another doubt; inactive = no such curve, though single readings can be large or run the other way;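 note: 0% = wells with enzyme and -100% = buffer wells without enzyme; nearly all actives have a fitted effect of over 50% in size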
# Target sequence (B2RXH2 1-337 limits assumed): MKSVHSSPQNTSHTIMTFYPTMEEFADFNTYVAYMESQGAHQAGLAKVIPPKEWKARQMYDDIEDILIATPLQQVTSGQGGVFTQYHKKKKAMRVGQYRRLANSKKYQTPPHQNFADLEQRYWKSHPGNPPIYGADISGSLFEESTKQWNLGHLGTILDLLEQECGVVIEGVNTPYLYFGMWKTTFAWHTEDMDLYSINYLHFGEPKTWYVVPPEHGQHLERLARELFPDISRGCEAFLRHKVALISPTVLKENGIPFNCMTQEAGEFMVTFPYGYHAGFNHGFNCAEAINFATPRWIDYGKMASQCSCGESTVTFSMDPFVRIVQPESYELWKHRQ
# HttQ103 aggreg: mutant huntingtin aggregation inhibition | PC12 HttQ103-GFP aggregates, Acumen cytometry, 40 h | Potency, µM (series often up to 46.1 µM), for the others: at the highest dose activity change, negative = inhibition, most hits filed as inhibitors | hit rate 1.1% among 220,000 | AID 1688; note: % is set by controls: 0 for no effect and ±100 for the full control effect; nearly all actives have a fitted effect of over 60% in size
#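 Read-out: GFP aggregate count by laser scanning cytometer (488 nm excitation, 500-530 nm emission, 1–25 µm objects >6 SD above background). Cells: PC12, inducible HTTex1-Q103-GFP, 100 nM tebufenozide; compounds titrated.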
# L3MBTL1 inh-2: blocks human L3MBTL1 methyl-lysine binding; shares compounds with L3MBTL1 inh-1; L3MBTL1 methyl-lysine binding inhibition, biochemical qHTS; Potency, µM, usual class: inhibitors; hit rate 91% among 500; AID 540279; note: nearly all actives have a fitted effect of over 70% in size
# L3MBTL1 ctr: AlphaScreen signal inhibition, L3MBTL1 hit counter-screen. shares compounds with L3MBTL1 inh-1. AlphaScreen counterscreen, signal inhibition. Potency, µM (series often up to 57.1 µM), without a hit: at the top dose activity change, negative = inhibition, hits mostly inhibitors. 500 tested, under 10 active. AID 602224; note: 0% is about no effect
# * hit, by the source's call; ? = inconclusive; nt = no result given; [ ] = remark or other dose. Shown are actives, neighbours in structure and some others; about 1.8% of the full set was active somewhere. Unless noted, calls come from the whole dose curve; as a rule, active = well fitted curve in the direction sought with a large enough effect; inconclusive = small, poorly fitted or top-dose-only effect, or another doubt; inactive = no such curve, though single readings can be large; an effect the other way counts as inactive or inconclusive. Potency is the fitted concentration of half-maximal effect.
SMILES,L3MBTL1 inh-1,HTT cytoprotect,JMJD2E inh,HttQ103 aggreg,others
O=C1[C@H]2[C@H]3[C@H](O)[C@H](O)C/C(=N/OCc4ccccc4)[C@H]3CC[C@@H]2C(=O)N1Cc1ccc2c(c1)OCO2,nt,8%[10 µM],nt,nt,
CCN1C(=O)[C@H]2[C@@H]3[C@H](O)[C@H](O)CC(=O)[C@H]3CC[C@H]2C1=O,nt,-6%[10 µM],nt,nt,
CCCCC1=CC2=CC(=O)C(C)(OC(=O)CC)C(=O)C2=CN1c1ccncc1 (stereo not drawn),nt,23%[10 µM],10%[11.4 µM],nt,
Cc1c(O)cc2c(c1O)C(=O)CC(c1ccc(O)cc1)O2 (stereo not drawn),4µM*,1%[10 µM],-16%,-14%[9.22 µM],L3MBTL1 inh-2=6.7*;L3MBTL1 ctr=7%
O=C(CCCSc1ccccc1)Nc1nc(-c2ccco2)c(-c2ccco2)s1,22µM*,10%[10 µM],?,-12%,L3MBTL1 inh-2=24*;L3MBTL1 ctr=?
CCCCC1=CC2=C(c3ccco3)C(=O)C(C)(OC(=O)c3ccc(OC)cc3)C(=O)C2=CN1Cc1ccc(OC)cc1 (stereo not drawn),nt,-13%[10 µM],0%[11.4 µM],-14%[9.22 µM],
CCn1c(SC(C)C(=O)O)nc2sc3c(c2c1=O)CCC3 (stereo not drawn),28µM*,2%[10 µM],-10%,6%,L3MBTL1 inh-2=3.4*;L3MBTL1 ctr=2%
O=C(O)C1=C(CSc2nnnn2CS(=O)(=O)O)CS[C@@H]2[C@H](NC(=O)[C@H](O)c3ccccc3)C(=O)N12,nt,2%,nt,19%,
CCOc1ccccc1-n1nnnc1SCC(=O)NC(=O)NCc1ccco1,25µM*,5%[10 µM],-9%,1%,L3MBTL1 inh-2=21*;L3MBTL1 ctr=0%
CN(c1ccccc1)c1ccc(/C=C(\CCC(=O)O)c2nc3ccccc3s2)cc1[N+](=O)[O-],28µM*,9%[10 µM],-6%,10%,L3MBTL1 inh-2=24*;L3MBTL1 ctr=?
CCN(CC)CCn1c(-c2ccccc2)nc2c(NCc3ccccc3)nc(C)nc21,nt,-23%,?,nt,
O=C1NN(c2ccccc2)C(=O)/C1=C/c1ccc(-c2ccc(C(=O)O)cc2)o1,13µM*,nt,nt,nt,L3MBTL1 inh-2=3*;L3MBTL1 ctr=?
O=C(/C=C/c1ccco1)Nc1scc(-c2ccccc2)c1C(=O)O,25µM*,-43%[10 µM],8%,-13%[9.22 µM],L3MBTL1 inh-2=2.7*;L3MBTL1 ctr=-29%
COC(=O)NC(c1cccc(F)c1)[C@]1(C(C)=O)CCCC1=O (stereo partly drawn),nt,-7%[10 µM],nt,nt,
O=C1C2C3C=CC(C3)C2C(=O)N1/N=C/c1ccc(-c2ccccc2[N+](=O)[O-])o1 (stereo not drawn),-11%,-46%[0.074 µM],7%,2%,
Cc1cc(=O)c2cc3nc(-c4cccnc4)oc3c(Br)c2o1,32µM*,30%[10 µM],?,22%[9.22 µM],L3MBTL1 inh-2=6*;L3MBTL1 ctr=-3%
O=C(O)c1ccc(S(=O)(=O)NC2CCCc3ccccc32)cc1 (stereo not drawn),8%,-3%,4%,21%,
CCc1cc2c(nc1CC)CCN(CC/C(C)=N/O[C@@H](C)c1cn([C@H](CO)Cc3ccccc3)nn1)C2,nt,-3%[10 µM],nt,nt,
CC(=O)c1ccc(NC(=O)CSc2nnc(-c3ccco3)c(-c3ccco3)n2)cc1,25µM*,-7%[10 µM],16µM*,-16%[9.22 µM],L3MBTL1 inh-2=15*;L3MBTL1 ctr=?
O=C(CSc1nnc(-c2ccco2)o1)c1ccc[nH]1,28µM*,nt,12%,34%,L3MBTL1 inh-2=19*;L3MBTL1 ctr=1%
Cc1ccc(/C=C/C(=O)NCc2ccccn2)o1,32µM*,19%[10 µM],-23%,26%,L3MBTL1 inh-2=7.5*;L3MBTL1 ctr=-4%
CCCCCCNC(=O)Nc1ccc(S(=O)(=O)Nc2ccc(CCNC[C@H](O)COc3ccc(O)cc3)cc2)cc1,nt,-224%,?,nt,
C[C@]12CC[C@H]3c4ccc(OC[C@H]5CO5)cc4CC[C@H]3[C@H]1CC[C@@H]2O,nt,-9%[10 µM],nt,nt,
O=C(O)CCc1ccc(-c2ccc(F)cc2)n1CC(=O)O,-15%,-5%[10 µM],?,-4%,
CCC(=O)NC(c1ccc(C)cc1)c1cc(Cl)c2cccnc2c1O (stereo not drawn),40%,nt,nt,nt,
COc1ccc(CNCc2cccc(C)c2)cc1,-3%,nt,nt,nt,
CCOC(=O)C1=C(c2ccccc2)N=c2s/c(=C\c3cc(OC)c(OC)c(OC)c3)c(=O)n2C1c1cccs1 (stereo not drawn),-13%,-33%,6%,-11%,
CCCCCCCc1cc2c(cn1)C(=O)C(C)(OC(C)=O)C(O)=C2Cl (stereo not drawn),nt,-31%,6%,nt,
